Assay outcomes deposited in PubChem BioAssay by National Center for Advancing Translational Sciences (NCATS).
An excerpt weighted towards active compounds, which were near 19% of everything screened.
DT40 TDP1 CPT = qHTS for Inhibitors of human tyrosyl-DNA phosphodiesterase 1 (TDP1): qHTS in cells in presence of CPT | chicken DT40 Tdp1-/-;hTDP1 cells + 20 nM CPT, ATP luminescence, 48 h | Potency, µM (titrated, usually from 46.2 µM), without a hit: top-dose activity change, negative = growth inhibition, most hits filed as inhibitors | 420,000 tested, 12% active; further: potency means the concentration at half of the fitted maximal effect; on the % scale 0 is the no-effect control and ±100 the full control effect; nearly all actives have a fitted effect of over 55% in size
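Chicken DT40 Tdp1-/- cells stably complemented with human TDP1 were seeded at 400 cells/well in medium containing 20 nM camptothecin, exposed to pin-transferred compounds, and grown at 37 °C for at least 48 hr. Viability was read as ATP luminescence.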
HepG2 tox = qHTS for Inhibitors of TGF-b: Cytotox Counterscreen; Potency, µM (titrated, usually from 46.1 µM), without a hit: at the highest dose activity change, negative = cytotoxicity, actives largely listed as cytotoxic; HepG2 CAGA-GFP viability, ATP luminescence, 18 h; 410,000 tested, 0.76% active; further: potency means the concentration at half of the fitted maximal effect
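CellTiter-Glo luminescence gave cytotoxicity after 18 hours at 37 degrees C. The cells were HepG2 CAGA-GFP in 1% FBS DMEM, stimulated with 500 pg/mL TGF-beta after compound addition. %Activity was normalised to no-cell wells (complete cell-killing) and DMSO (no toxicity), and curves were fitted and classified.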
TGFb SMAD3 inh = qHTS for Inhibitors of TGF-b; HepG2 CAGA-GFP TGF-b/SMAD3 reporter, GFP fluorescence, 18 h; TGF-beta stimulated, 500 pg/mL final; 410,000 tested, 1.2% active; Potency, µM (doses to about 46.1 µM), without a hit: top-dose activity, negative = inhibition, actives largely listed as inhibitors; further: potency means the concentration at half of the fitted maximal effect; on the % scale 0 is the no-effect control and ±100 the full control effect; nearly all actives have a fitted effect of over 65% in size
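Smad-responsive CAGA-GFP expression was quantified in HEPG2 cells exposed to compounds and 500 pg/mL final TGF-beta for 18 h at 37 degrees C; unstimulated wells defined full inhibition.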
TDP1 block = qHTS Assay for Inhibitors of Tyrosyl-DNA Phosphodiesterase (TDP1). Tyrosyl-DNA phosphodiesterase 1 (Homo sapiens), Q9NUW8. recombinant TDP1, AlphaScreen DNA substrate cleavage. Potency, µM (highest dose often 130 µM), without a hit: top-dose activity change, negative = inhibition, hits mostly inhibitors. 350,000 tested, 0.28% active; further: potency means the concentration at half of the fitted maximal effect; on the % scale 0 is the no-effect control and ±100 the full control effect; nearly all actives have a fitted effect of over 40% in size
Target sequence (Q9NUW8 whole entry, looked up): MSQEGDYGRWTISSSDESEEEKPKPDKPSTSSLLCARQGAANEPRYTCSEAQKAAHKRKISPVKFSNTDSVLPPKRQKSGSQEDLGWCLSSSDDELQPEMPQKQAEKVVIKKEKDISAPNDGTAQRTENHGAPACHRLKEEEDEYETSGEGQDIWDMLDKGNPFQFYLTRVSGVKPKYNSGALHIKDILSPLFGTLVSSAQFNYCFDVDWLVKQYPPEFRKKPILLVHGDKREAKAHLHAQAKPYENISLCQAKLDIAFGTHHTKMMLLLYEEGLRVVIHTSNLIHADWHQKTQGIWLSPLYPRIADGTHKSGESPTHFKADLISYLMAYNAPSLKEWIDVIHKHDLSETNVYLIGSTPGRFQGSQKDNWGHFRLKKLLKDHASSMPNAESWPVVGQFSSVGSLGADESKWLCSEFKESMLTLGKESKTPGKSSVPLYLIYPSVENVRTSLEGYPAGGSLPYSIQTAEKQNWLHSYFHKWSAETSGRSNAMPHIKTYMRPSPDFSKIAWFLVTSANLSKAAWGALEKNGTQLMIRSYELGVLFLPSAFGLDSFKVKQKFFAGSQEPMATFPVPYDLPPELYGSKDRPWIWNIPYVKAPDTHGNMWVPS
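Recombinant human Tdp1 (E. coli-expressed, 1 nM final) preincubated with compounds 15 min at room temperature, then 5'-biotin/3'-phosphotyrosine-FITC DNA substrate (15 nM final) added for 5 min. AlphaScreen beads (10 ug/ml final) added 10 min; cleavage lowers signal.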
TDP1 cell noCPT = qHTS for Inhibitors of human tyrosyl-DNA phosphodiesterase 1 (TDP1): qHTS in cells in absence of CPT | DT40 Tdp1-/- hTDP1 cells, no CPT, ATP luminescence, 48 h | Potency, µM (doses to about 46.2 µM), inactives show top-dose activity change, negative = growth inhibition, hits mostly inhibitors | 420,000 tested, 15% active | AID 686978, 2013; further: potency means the concentration at half of the fitted maximal effect; on the % scale 0 is the no-effect control and ±100 the full control effect; nearly all actives have a fitted effect of over 55% in size
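Chicken DT40 Tdp1-/- cells complemented with human TDP1, screened without camptothecin (DMSO vehicle only), 400 cells/well. Compounds pin-transferred, cells incubated at 37 °C for at least 48 hr. Growth read as ATP-dependent luminescence (CellTiter-Glo, 30 min at RT).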
IL1B secr inh = qHTS for Inhibitors of Inflammasome Signaling: IL-1-beta AlphaLISA Primary Screen; THP-1 LPS/ATP IL-1B secretion, AlphaLISA, 16 h; hits give low values; activity change, % at 57.5 µM; 360,000 tested, 4.7% active; in the data active means activity change below about -50%; inconclusive means mostly about -30% to -49%; further: on the % scale 0 is the no-effect control and ±100 the full control effect
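THP-1 cells pretreated 1 hr with compounds (up to 57.5 uM final), then stimulated with LPS (250 ng/mL final) plus ATP (1.25 mM final); secreted IL-1B measured by AlphaLISA after 16 hr, decreased signal indicating inhibition.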
The depositor's hits bear a star; [ ] = remark or other dose. Unless noted, the call rests on the fitted dose curve; in most records, active means well fitted curve in the direction sought with a large enough effect; inconclusive means small, poorly fitted or top-dose-only effect, or another doubt; inactive means no such curve, though single readings can be large; an effect the other way counts as inactive or inconclusive.

`COC(=O)C1=C(Cn2cnc3ccccc32)NC(=O)NC1c1cc(C)ccc1C` (stereo not drawn) gave DT40 TDP1 CPT inconclusive, HepG2 tox -15%, TGFb SMAD3 inh 10%, TDP1 block 2%, TDP1 cell noCPT inconclusive and IL1B secr inh -9.
O=C(C[C@H]1C(=O)N(Cc2ccccc2)C[C@@H]1Cc1ccccc1)Nc1ccccc1 was read as DT40 TDP1 CPT 13µM*, HepG2 tox 9%, TGFb SMAD3 inh inconclusive, TDP1 cell noCPT 11µM* and IL1B secr inh -12.
Screening Cc1cc2nc(N3C(=O)CNC3=S)sc2cc1C returned DT40 TDP1 CPT inconclusive, HepG2 tox -36%, TGFb SMAD3 inh inconclusive, TDP1 block -9%, TDP1 cell noCPT 5.8µM* and IL1B secr inh -97*.
Screening CCC(C(=O)NCCc1ccc(OC)c(OC)c1)n1nc(C)c2sc3ccccc3c2c1=O (stereo not drawn) returned DT40 TDP1 CPT 9.2µM*, HepG2 tox -9%, TGFb SMAD3 inh inconclusive, TDP1 block 0% and TDP1 cell noCPT 8.2µM*.
For O=C(O)c1ccccc1C(=O)c1ccc(N2CCCC2)c([N+](=O)[O-])c1 the results were DT40 TDP1 CPT 7%, HepG2 tox -19%, TGFb SMAD3 inh -6%, TDP1 block 2%, TDP1 cell noCPT 15% and IL1B secr inh 17.
For N#Cc1nc(Cc2ccccc2)oc1N1CCN(c2ccccc2)CC1 the results were DT40 TDP1 CPT 10µM*, HepG2 tox -7%, TGFb SMAD3 inh 7%, TDP1 block 12%, TDP1 cell noCPT inconclusive and IL1B secr inh inconclusive.
`NC(=O)c1cc2ccccc2o/c1=N\NC(=O)c1ccc(F)cc1` gave DT40 TDP1 CPT 21µM*, HepG2 tox -4%, TGFb SMAD3 inh -2%, TDP1 cell noCPT 8.2µM* and IL1B secr inh -23.
Cc1ccccc1OCC(=O)Nc1ccc2nc(SCC(=O)N3CCc4ccccc43)sc2c1 was read as DT40 TDP1 CPT -5%, HepG2 tox -8%, TGFb SMAD3 inh 1%, TDP1 block -4% and TDP1 cell noCPT -1%.
For O=C1C(=Cc2ccccc2Cl)CCc2ccccc21 the results were DT40 TDP1 CPT -74%, HepG2 tox -43%, TGFb SMAD3 inh inconclusive, TDP1 cell noCPT inconclusive and IL1B secr inh inconclusive.
Cc1ccc(C2CC(c3ccccc3Cl)n3nc(N)nc3N2)cc1 (stereo not drawn) was read as DT40 TDP1 CPT 21µM*, HepG2 tox 4%, TGFb SMAD3 inh 12%, TDP1 block 5%, TDP1 cell noCPT inconclusive and IL1B secr inh inconclusive.
Screening CCS(=O)(=O)NCCc1csc(-c2ccc(OC)c(OC)c2)n1 returned DT40 TDP1 CPT -28%, HepG2 tox 7%, TGFb SMAD3 inh 5%, TDP1 cell noCPT inconclusive and IL1B secr inh 0.
`Cc1cc(C)c(NC(=O)CSc2nc3ccccc3c3nc(-c4ccccc4)nn23)c(C)c1` gave DT40 TDP1 CPT -1%, HepG2 tox 1%, TGFb SMAD3 inh 5%, TDP1 block 6% and TDP1 cell noCPT -1%.
Screening CCOC(=O)c1cnc2c(C(F)(F)F)cccc2c1Nc1cccc(C(=O)OC)c1 returned DT40 TDP1 CPT inconclusive, HepG2 tox -12%, TGFb SMAD3 inh 6% and TDP1 cell noCPT 15µM*.
